Experimental findings from PubChem BioAssay AID2014 (Sanford-Burnham Center for Chemical Genomics, 2009) are described below.

About 3,000 (1%) of roughly 290,000 compounds were called active. No rule for the calls is given here. The list comes from a sample in which actives are over-represented; it also holds similar structures and randomly drawn compounds.

As a reminder, the inhibition is the drop in the measured response relative to a control, in per cent.

For this experiment, the target named is Polyadenylate-binding protein 1 (Homo sapiens) (UniProt P11940). The experiment in a line: blockers of PABP interaction with poly(A) – biochemical, fluorescence polarization, uHTS, primary screen (AID 2014).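 Also: calls also rest on retests at 20 µM and on dose response follow-up.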 To be noted: PABP-poly(A) RNA binding, stronger effect = higher value.
Chain of Polyadenylate-binding protein 1 (Homo sapiens) (P11940 whole entry, looked up): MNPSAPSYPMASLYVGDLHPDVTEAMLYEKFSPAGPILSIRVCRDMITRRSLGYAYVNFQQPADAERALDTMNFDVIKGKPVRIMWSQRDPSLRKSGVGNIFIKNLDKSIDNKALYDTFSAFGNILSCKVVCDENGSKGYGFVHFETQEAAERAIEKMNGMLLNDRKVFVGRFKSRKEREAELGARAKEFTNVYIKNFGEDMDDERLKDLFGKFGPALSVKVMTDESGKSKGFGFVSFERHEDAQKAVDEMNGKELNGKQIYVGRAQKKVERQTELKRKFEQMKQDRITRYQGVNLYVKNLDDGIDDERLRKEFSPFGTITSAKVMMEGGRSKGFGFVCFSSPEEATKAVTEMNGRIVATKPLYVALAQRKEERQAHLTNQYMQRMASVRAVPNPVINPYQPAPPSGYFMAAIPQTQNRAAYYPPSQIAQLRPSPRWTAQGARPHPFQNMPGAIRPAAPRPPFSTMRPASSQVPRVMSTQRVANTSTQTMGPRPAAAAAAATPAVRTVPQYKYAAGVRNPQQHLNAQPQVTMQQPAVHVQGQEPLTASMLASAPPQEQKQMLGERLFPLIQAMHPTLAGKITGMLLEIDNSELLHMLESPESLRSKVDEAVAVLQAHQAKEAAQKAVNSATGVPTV

As for `CCN(c1ccccc1)S(=O)(=O)c1cc2c(cc1C)n(C)c(=O)c(=O)n2C`, the inhibition (at 35 µM) was -2% (inactive).

In the case of `Cc1c(NC(=O)c2c([N+](=O)[O-])cnn2C)c(=O)n(-c2ccccc2)n1C`, the inhibition (at 35 µM) was -1.3% (inactive).

For `O=C(OCc1cc2ccccc2[nH]c1=O)c1cccnc1`, the inhibition (at 35 µM) was -2.2% (inactive).

`CC(C)(C)OC(=O)NC(Cc1ccccc1)C(=O)NC(CSC1CCCCO1)C(=O)NN` (stereo unspecified): the inhibition (at 35 µM) was 1.1% (inactive).

Consider `COc1cc(/C=C(\C#N)C(=O)Nc2ccc3ccccc3c2)c([N+](=O)[O-])cc1OC`, for which the inhibition (at 35 µM) is -2.3% (active) and the inhibition (confirmation repeats, at 20 µM) was 70.5%.

Turning to `CCOC(=O)N1CCN(C(=O)COCc2cc(-c3ccc4c(c3)OCO4)on2)CC1`, where the note is “at 35 µM”, the inhibition is 3.8% (inactive).

Consider `CC1(C)CC(=O)NC=C(c2ccccc2)C1`, for which, for the setting “at 35 µM”, the inhibition is -9.5% (inactive).

Turning to `COc1ccc(N2C(=O)C3CCCN3C2c2cccc(OC)c2)cc1` (stereo unspecified), the inhibition (at 35 µM) is -1.1% (inactive).

For `Clc1ccccc1CSc1nnc(-c2ccco2)c(-c2ccco2)n1`, the inhibition is, setting by setting: (at 35 µM) 82.6% (active); (confirmation repeats, at 20 µM) 87.4%.

As to `COc1ccc(C(CNCC(=O)Nc2ccccc2F)N(C)C)cc1` (stereo unspecified), the inhibition (at 35 µM) is -7.5% (inactive).

Take `COc1cccc(NC(=O)N2CCC(NC(=O)C(Cc3cccc(C)c3)NC(C)=O)CC2)c1` (stereo unspecified): the inhibition (at 35 µM) was 2.7% (inactive).

Take `O=C(CN1CCCC1)N1CCN(c2ccccc2)CC1`: where the note is “at 35 µM”, the inhibition is 0.4% (inactive).

For the molecule `COc1ccc(S(=O)(=O)Nc2ccc(F)cc2)c(C)c1C`, the inhibition (at 35 µM) is -4.6% (inactive).

Consider `CCOc1cc(C2/C(=C(/O)c3ccc(S(=O)(=O)N4CCCCC4)cc3)C(=O)C(=O)N2CCOC)ccc1O` (stereo unspecified), for which the inhibition (at 35 µM) is 1.6% (inactive).

With `Cc1nc2ccccc2c(=O)n1Cc1ccc([N+](=O)[O-])cc1`, the inhibition (at 35 µM) was -8.9% (inactive).

With `Fc1cc(F)c2nc(N3CCOCC3)sc2c1`, under “at 35 µM”, the inhibition was 6.9% (inactive).

As to `Cc1cc(C)nc(N/N=C/c2ccncc2)n1`, where the note is “at 35 µM”, the inhibition is 2% (inactive).

For `CCOC(=O)N1CCN(Cc2nc3cc(NC(=O)CC)ccc3n2CC)CC1`, the inhibition (at 35 µM) was 1.3% (inactive).

Turning to `Cc1ccc(S(=O)(=O)N(CC(O)CN2CCCCC2)c2cccc([N+](=O)[O-])c2)cc1` (stereo unspecified), where the note is “at 35 µM”, the inhibition is -2.5% (inactive).

On to `COc1ccc(C(=O)CSc2nnc(COc3ccccc3)n2Cc2ccco2)cc1`, for which the inhibition (at 35 µM) is -8.1% (inactive).

On to `Cc1ccc(CCC(=O)Nc2ncc(Cc3cc(Cl)ccc3Cl)s2)o1`, for which the inhibition (at 35 µM) was 29.5% (inactive).

With `Cc1ccc(N2C(=O)C3C4C=CC(CC4)C3C2=O)cc1Cl` (stereo unspecified), the inhibition (at 35 µM) was 0.6% (inactive).

`CS(=O)(=O)c1sc2nc(-c3ccccc3)cc(-c3ccccc3)c2c1N`: where the note is “at 35 µM”, the inhibition was 117% (active).

With `O=C(NC(Cc1ccc(O)cc1)C(=O)O)/C(=C/c1ccccc1)NC(=O)c1ccccc1` (stereo unspecified), the inhibition (at 35 µM) was 2.8% (inactive).

As for `Cc1c(-c2cccc(Cl)c2)nc2ccccc2c1C(=O)OCC(=O)N(C)C1CCS(=O)(=O)C1` (stereo unspecified), the inhibition (at 35 µM) was 6.7% (inactive).

With `CN1CCc2nc(SC(C(=O)O)c3ccccc3)c(C#N)c(-c3cccs3)c2C1` (stereo unspecified), the inhibition (at 35 µM) is 68.1% (active).

On to `O=c1[nH]c(SCc2ccccc2)nnc1-c1ccccc1`, for which the inhibition by setting is: (at 35 µM) 62.5% (inactive); (confirmation repeats, at 20 µM) -3.1%.

`Cc1ccc(CCCOC(=O)C[N+]2(C)CCCC2)cc1`: the inhibition (at 35 µM) was 2.4% (inactive).

As to `CC(=O)c1ccc(S(=O)(=O)Nc2ccc(C(=O)NCC(c3ccccc3)N(C)C)cc2)cc1` (stereo unspecified), the inhibition (at 35 µM) was 12.7% (inactive).

Regarding `CC1(C)Oc2ccc3ccc(=O)oc3c2/C(=N/O)C1=O`, the inhibition (at 35 µM) is -7% (inactive).

In the case of `Cc1cc(/C=C2\SC(=Nc3ccc(N4CCOCC4)cc3)N(C)C2=O)c(C)n1-c1cccnc1`, the inhibition (at 35 µM) was 0.7% (inactive).

On to `Cc1cccc(N(C(=O)Cn2nnc(-c3ccc(C)o3)n2)C(C(=O)NC2CCCC2)c2ccncc2)c1` (stereo unspecified), for which the inhibition (at 35 µM) was 11.1% (inactive).

With `COc1ccc(C(=O)Nc2ccnn2C2CCN(Cc3ccncc3)CC2)cc1`, the inhibition (at 35 µM) is -4.2% (inactive).

Regarding `COC(=O)CCCC1=CC2=CC(=O)C(C)(OC(=O)c3cccs3)C(=O)C2=CN1CC(C)C` (stereo unspecified), the inhibition is, setting by setting: (at 35 µM) 36.8% (active); (confirmation repeats, at 20 µM) 67.3%.

Consider `O=C(NC1CCCC1)C1CC(=O)N(c2ccc(F)cc2)C1` (stereo unspecified), for which the inhibition (at 35 µM) was -2.5% (inactive).

On to `C=CCNc1nnc(SCC(=O)N2CCCCC2)c2ccccc12`, for which the inhibition (at 35 µM) is 116% (active) and the inhibition (confirmation repeats, at 20 µM) came to 56.4%.

As for `CN(C)CCN(C(=O)C1CCCCC1)c1nc2cc3c(cc2s1)OCO3`, the inhibition (at 35 µM) is 11% (inactive).

Consider `O=C(NCc1ccco1)/C(=C/c1ccco1)NC(=O)c1ccccc1`, for which the inhibition (at 35 µM) is -4% (inactive).

Regarding `O=C1c2ccccc2S(=O)(=O)N1Cc1c(F)cccc1Cl`, for the setting “at 35 µM”, the inhibition was 5.7% (inactive).

Turning to `O=C(CCS(=O)(=O)Cc1ccccc1)Nc1ccc2c(c1)OCCO2`, the inhibition was 72% (active) (at 35 µM) and 88.6% (confirmation repeats, at 20 µM).

On to `Nc1ccc(C(=O)NCc2ccccc2)cc1`, for which the inhibition (at 35 µM) is 3.4% (inactive).

As to `CCOC(=O)C(Cc1ccccc1)NC(=O)CCC(=O)c1ccc(OC)cc1` (stereo unspecified), under “at 35 µM”, the inhibition is -2.7% (inactive).

For `N#CC1=C(N)C(C#N)(C#N)[C@H](c2ccsc2)[C@H]2COCC=C12`, the inhibition (at 35 µM) is 111% (inactive) and the inhibition (confirmation repeats, at 20 µM) was 0%.

Turning to `CCOc1ccc(N(C(=O)c2snc(C(N)=O)c2N)C(C(=O)NCC2CCCO2)c2c[nH]c3ccccc23)cc1` (stereo unspecified), the inhibition (at 35 µM) was 8.6% (inactive).

Regarding `Cc1cccc(NS(=O)(=O)c2cc(Cl)ccc2Cl)n1`, under “at 35 µM”, the inhibition was -4.9% (inactive).

As for `O=C(CN1C2=NCCN2c2ccccc21)c1cccs1`, the inhibition reads like this: (at 35 µM) 88.7% (active); (confirmation repeats, at 20 µM) 105%.

On to `NNC(=O)c1cnn(-c2ccccc2)c1C(F)(F)F`, for which the inhibition (at 35 µM) is 10.3% (inactive).

For `CCCCC1=CC2=CC(=O)C(C)(OC(=O)CC)C(=O)C2=CN1CCCOC(C)C` (stereo unspecified), the inhibition was 34.8% (active) (at 35 µM) and 51.1% (confirmation repeats, at 20 µM).

In the case of `Fc1cc(F)c2nc(Nc3nc4c(F)cccc4s3)sc2c1`, the inhibition (at 35 µM) was 0.5% (inactive).

As for `Cc1c(C(=O)N2CCN(c3ccc(F)cc3)CC2)oc2c1C(=O)CCC2`, under “at 35 µM”, the inhibition is 5.7% (inactive).

For the molecule `Cc1cc(/C=C2/C(=N)N3C(=NC2=O)SN=C3S(C)(=O)=O)c(C)n1-c1ccccc1`, the inhibition is -5.5% (inactive) (at 35 µM) and 11.8% (confirmation repeats, at 20 µM).

`c1ccc(CCC2=NCCn3cccc32)cc1`: where the note is “at 35 µM”, the inhibition is 67.5% (active).

In the case of `COc1ccc(-c2cc(C(=O)N3CCN(Cc4ccc5c(c4)OCO5)CC3)on2)cc1OC`, the inhibition (at 35 µM) was 6.7% (inactive).

With `COc1ccc(NS(=O)(=O)c2cc(NC(=O)/C=C/c3cc(OC)c(OC)c(OC)c3)ccc2N2CCCCC2)cc1`, where the note is “at 35 µM”, the inhibition is -9.8% (inactive).

As for `COCc1ccc(CN2CCC(Oc3ccc(C(=O)NCc4ccccn4)cc3)CC2)o1`, the inhibition (at 35 µM) is -1.3% (inactive).

In the case of `Cc1c(C)c(C)c2[nH]c(=S)[nH]c2c1C`, the inhibition (at 35 µM) is 9.8% (inactive).

`COc1ccc(-c2csc(Cc3nc(O)cs3)n2)cc1`: the inhibition (at 35 µM) was 70.4% (active) and the inhibition (confirmation repeats, at 20 µM) came out at 52.3%.

On to `O=C(O)C(c1ccccc1)N1C(=O)/C(=C\c2ccc(-c3cccc(Cl)c3)o2)SC1=S` (stereo unspecified), for which the inhibition (at 35 µM) is 76% (active) and the inhibition (confirmation repeats, at 20 µM) came out at 126%.

For `Cn1c(=O)oc2cc(S(=O)(=O)NCCC(=O)NCc3ccccc3Cl)ccc21`, under “at 35 µM”, the inhibition is 1% (inactive).
